PriA SSB inh: inhibitors of Klebsiella pneumoniae PriA binding to SSB C-terminal tail, primary screen, biochemical, AlphaScreen; PriA–SSB C-terminal tail interaction (Klebsiella pneumoniae); AlphaScreen SSBct-PriA binding, biotinylated peptide; inhibition, % at 33 µM; hit rate 0.6% among 430,000; AID 1272365, 2023; in the data active means inhibition mostly above about 37%, no sharp cut-off; inactive means mostly below about 20%;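 further: plate controls were negative control peptide for no effect and reference peptide for full effect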
MazF activator: activators of E. coli MazEF toxin-antitoxin RNase, primary screen, biochemical, fluorescence, uHTS | AID 504720, 2011 | hit rate 0.32% among 350,000 | activation, % at 20 µM | FAM/BHQ RNA-DNA oligo cleavage fluorescence, 5 h; in the data active means activation above about 50%
Target sequence (P0AE70 whole entry, looked up): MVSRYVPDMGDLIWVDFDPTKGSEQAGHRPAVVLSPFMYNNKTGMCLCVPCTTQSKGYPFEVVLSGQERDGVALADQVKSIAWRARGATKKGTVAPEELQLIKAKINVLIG
Sa RN4220 lethal: growth inhibition of S. aureus RN4220, primary screen, OD600; AID 1259311, 2017; hit rate 0.33% among 330,000; inhibition, % (no concentration beside the values); 16 h; in the data active means inhibition above about 85%;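 further: plate controls were untreated cells for no effect and reference antibiotic for full effect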
ugtP null kill: growth inhibition of ugtP-null S. aureus, primary screen, RN4220 ugtP deletion, OD600; AID 1259309, 2017; hit rate 0.54% among 330,000; growth inhibition, % (concentration not given with the values); 16 h; in the data active means growth inhibition above about 68%;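 further: plate controls were untreated wells for no effect and antibiotic for full effect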
BJeLR lethal: MLPCN primary cell-based screen for lethality selective to Ras in HRASV12 cells; BJeLR (HRASV12) viability, CellTiter-Glo ATP luminescence, 48 h; inhibition, % (test concentration not listed); hit rate 0.17% among 300,000; AID 1554, 2009; in the data active means inhibition above about 50%
Starred values were filed as active, the others as inactive; i = inactive; / = no result shown; + = active, no number; ! = not active in a repeat. This is a sample that favours compounds with a hit; in the whole collection about 1.2% have one here.

SMILES	PriA SSB inh	MazF activator	Sa RN4220 lethal	ugtP null kill	BJeLR lethal
COC(=O)c1ccc(NC(=O)CSc2ccc(-c3ccccn3)nn2)cc1	37*!	-5	2	4	-23
CSC1=N/C(=C\c2ccc(F)cc2)C(=O)S1	-10	-4	4	-11	5
c1ccc(Oc2nc(-c3ccccn3)nnc2-c2ccccc2)cc1	103*	/	/	/	/
O=C(Nc1ccc(-c2ccc3nnc(-c4ccccn4)n3n2)cc1)c1cccc(F)c1	40*	/	/	/	/
O=Cc1cccnc1SCc1ccccc1	-9	7	29	6	37
Brc1cc(-c2ccccn2)nc(-c2ccccn2)c1	58*	/	/	/	/
N#Cc1cc(C#N)c(SCC(=O)N2CC(=O)Nc3ccccc32)nc1N	6	6	5	4	/
COc1ccc([C@H]2CC(=O)C=C(c3ccc(C)c([N+](=O)[O-])c3)C2)cc1	-3	0	-4	-6	/
Cc1ccccc1OCCNc1cc(N2CCN(CCO)CC2)ccc1[N+](=O)[O-]	42*	6	-5	-6	9
Cc1nn(CC(=O)NCCCN2CCN(C)CC2)c(=O)c2cc(-c3ccccc3)nn12	3	10	0	2	-3
Cc1oc(C)c2c(=O)ccc3c(c12)OC(N)=C(C#N)C3c1ccccc1 (stereo unspecified)	-3	106*	0	-8	0
c1ccc(CN2CCNCC2)nc1	6	-12	0	7	0
Nc1cc(C(=O)O)c(N)c2c1C(=O)c1ccccc1C2=O	74*	-95	4	-3	12
Cc1ccccc1NC(C)C(=O)N/N=C/c1ccccn1 (stereo unspecified)	i	/	/	/	/
O=S(=O)(NC1c2cccc3cccc(c23)C1N1CCN(C(=S)Nc2ccccc2)CC1)c1ccc(Cl)cc1 (stereo unspecified)	13	/	/	/	/
O=C(CSc1cccc2cccnc12)Nc1ccc2c(c1)C(=O)c1ccccc1C2=O	28	/	/	/	/
c1ccc(-c2csc(Nc3ncccn3)n2)nc1	70*	/	/	/	/
CCOC(=O)c1ccc(S(=O)(=O)N2CCN(CC(=O)NC(=O)NC3CCCCC3)CC2)cc1	1	-4	3	5	-19
CN(C(=O)c1ccccc1)c1ccccc1C(=O)NCCc1ccccc1	-13	1	0	3	2
COc1cc(/C=C/C(=O)c2ccc([N+](=O)[O-])o2)ccc1O	32	1	/	/	92*
Nc1nc2c(s1)-c1cccc3cccc-2c13	66*	/	/	/	/
CC(C)(C)CN1C(=O)C(=O)NCC1Cc1ccc(O)cc1 (stereo unspecified)	/	/	97*!	98*!	/
Fc1ccc(-c2cc(C(F)(F)C(F)F)[nH]n2)cc1	-12	9	-1	86*	0
CCCCCCNC(=O)c1cccc(-c2ccc(C)c3ccccc23)n1	-22	-4	-4	90*	-4
CC(C)S(=O)(=O)c1ccc(C(=O)Nc2nc(-c3ccc(Cl)s3)cs2)cc1	-12	/	/	/	/
SMILES	PriA SSB inh	MazF activator	Sa RN4220 lethal	ugtP null kill	BJeLR lethal
Cc1cc(O)c(C=Nc2ccc(N3CCOCC3)cc2)c(C)c1Cl	-5	261*	6	4	-18
Cc1ccc(OCCn2cc(/C=C(\C#N)C(=O)NCC3CCCO3)c3ccccc32)cc1C (stereo unspecified)	-1	114*	9	-16	-3
Cc1cc(Nc2ccc(Br)cc2)c2c([N+](=O)[O-])ccc(C)c2n1	55	/	/	/	/
O=[N+]([O-])c1ccc(NNC(=S)NC2CCS(=O)(=O)C2)c([N+](=O)[O-])c1 (stereo unspecified)	51*	/	/	/	/
CN1CCN(n2c3c(c(SCC(=O)Nc4ccc5c(c4)OCCO5)nc2=O)CCCC3)CC1	-5	/	/	/	/
Cc1ccc(CN2CCN(N=C/C=C/c3ccccc3)CC2)cc1	14	/	2	21	/
Nc1ccc2nc(-c3ccccn3)[nH]c2c1	96*	11	1	-6	-3
O=C(COC(=O)C1=COCCO1)Nc1ncc(C(F)(F)F)cc1Cl	-19	9	3	-3	3
CN1CCCc2cc(CCNC(=O)C(=O)Nc3cccc(C(F)(F)F)c3)ccc21	21	/	/	/	/
CCOC(=O)/C=c1\s/c(=C\c2c(OC)ccc3ccccc23)c(=O)n1CC(=O)NCC1CCCO1 (stereo unspecified)	/	+	/	/	-15
Brc1ccccc1-c1cnco1	-2	-2	1	3	6
O=C(CCN1CCN(C(=O)c2ccco2)CC1)Nc1ccc(F)cc1	0	14	-1	-8	-1
N#C/C(=C/c1ccc(-c2ccc([N+](=O)[O-])cc2)o1)C(=O)Nc1nc(-c2cccs2)cs1	-4	-2	4	-8	/
CCOC(=O)/C(=C/C=C1\Sc2cc(OCC)c(OCC)cc2N1CC)C(C)=O	-10	i	/	/	-8
CSc1ccc(S(=O)(=O)NCC(=O)OCC(=O)NCCc2ccccc2)cc1[N+](=O)[O-]	-4	5	4	5	1
Cc1cccc(N=NC(=S)NNc2cccc(C)c2)c1	52*	15	-3	0	/
O=C1OC(CN(Cc2ccccc2)Cc2ccccc2)CN1N=Cc1ccc([N+](=O)[O-])o1 (stereo unspecified)	14	-6	80	100*	/
Cn1c(=O)c(NCCc2ccccc2)c2c3c(cccc31)C(=O)c1ccccc1-2	-43	60*	27	17	0
Cc1cc(OC2CCN(C(=O)C3(c4ccccc4)CCOCC3)CC2)cc(=O)o1	23*	/	/	/	/
O=C(NC1CCC(O)CC1)c1cc(-c2ccco2)nc2ccccc12 (stereo unspecified)	-17	6	0	-10	3
O=[N+]([O-])c1ccc(O)c(C2=NNC(c3ccccc3F)C2)c1 (stereo unspecified)	-3	5	92*	94*	17
CCNC(=O)c1ccc2nc(N)sc2c1	36	/	/	/	/
CC1=CC(=C(C#N)C#N)C=C(C)N1Cc1ccccc1	-2	-3	-3	3	3
